The list is not random: actives were taken first. Their share in the collection is about 3.6%.
IL1B cytotox = HUVEC cytotoxicity counter-screen, IL-1B stimulated; HUVEC cell count loss, Hoechst imaging; cell count reduction, % at 2 µM; actives 0.41% (n = 94,000);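 active = cell count reduction more than 3 SD above the screen-wide mean, cut at about 70% in these data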
NFkB transloc inh = blocks IL-1B driven NFkB nuclear translocation in HUVEC cells; HUVEC IL-1B NFkB p65 nuclear translocation imaging; inhibition, % at 2 µM; actives 0.43% (n = 94,000); AID 796;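 active = inhibition above about 30% together with a positive call from visual inspection of the well image, limit read from the data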;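 also: nuclear over cytoplasmic p65 intensity ratio measured by imaging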
ERa coact inh = blocks coactivator binding to human estrogen receptor alpha; P03372; TR-FRET ER-alpha LBD / SRC-1 peptide, estradiol-bound; inhibition, % at 25.6 µM; actives 1.7% (n = 86,000); AID 629; in the data active = inhibition above about 50%
NFkB transloc pot = enhances IL-1B driven NFkB nuclear translocation; actives 0.3% (n = 94,000); activation, % at 2 µM; HUVEC IL-1B NFkB p65 nuclear translocation imaging;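 active = activation above 40%, about the mean plus 3 SD, also judged a hit on visual image review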;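 also: percent activation is computed from the nuclear over cytoplasmic p65 intensity ratio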
ERb coact inh = ER-beta (human) coactivator binding inhibition; Q92731; TR-FRET ER-beta LBD / SRC1-Cy5 peptide binding; receptor agonist-loaded with 1 µM estradiol; inhibition, % at 25.6 µM; actives 1.3% (n = 86,000);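 active = compounds whose percent inhibition of the receptor-coactivator binding signal exceeds about 50% in the single-dose screen, limit read from the data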
Target sequence (Q92731 whole entry, looked up, the tested form may be a part): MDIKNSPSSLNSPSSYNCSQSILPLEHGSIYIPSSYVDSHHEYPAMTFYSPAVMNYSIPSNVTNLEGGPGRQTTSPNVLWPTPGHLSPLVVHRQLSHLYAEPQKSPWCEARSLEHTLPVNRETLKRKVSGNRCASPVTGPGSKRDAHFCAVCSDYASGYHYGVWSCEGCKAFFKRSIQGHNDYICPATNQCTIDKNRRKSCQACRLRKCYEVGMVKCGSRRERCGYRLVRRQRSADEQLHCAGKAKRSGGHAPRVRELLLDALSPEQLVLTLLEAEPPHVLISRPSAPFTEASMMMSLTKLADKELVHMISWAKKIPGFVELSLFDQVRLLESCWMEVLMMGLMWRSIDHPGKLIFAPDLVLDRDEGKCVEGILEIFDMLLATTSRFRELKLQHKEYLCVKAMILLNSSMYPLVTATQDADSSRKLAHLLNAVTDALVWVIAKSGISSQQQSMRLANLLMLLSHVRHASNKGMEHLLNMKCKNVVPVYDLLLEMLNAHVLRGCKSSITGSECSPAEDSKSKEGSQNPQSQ
ERa coact pot = enhances coactivator binding to human estrogen receptor alpha | actives 1.3% (n = 86,000) | P03372 | TR-FRET ERalpha-LBD/SRC-Cy5 coactivator binding, 2 h; 100 = basal binding, no effect | coactivator binding (% of control), % at 25.6 µM; in the data active = activity above about 200%;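 also: binding measured in presence of low estradiol as agonist stimulus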
Hits are given with their value; n = inactive; x = not tested or not shown; [ ] = another dose, or the depositor's remark.

SMILES	IL1B cytotox	NFkB transloc inh	ERa coact inh	NFkB transloc pot	ERb coact inh	ERa coact pot
CCOC(=O)CN1CC23C=CC(O2)C(C(=O)Nc2ccc(OC)cc2OC)C3C1=O (stereo unspecified)	n	n	n	n	n	n
Cc1csc(Sc2nc3c(c(=O)[nH]c(=O)n3C)n2Cc2ccccc2Cl)n1	n	31	n	n	n	n
CC(C)COC(=O)c1nnsc1NC(=O)Nc1ccccc1	n	n	64[fluorescence artefact?]	n	61	n
COc1ccc2c(c1)-c1ccccc1S(=O)(=O)N2C(C)=O	n	n	87[fluorescence artefact?]	n	63[fluorescence artefact?]	n
Cc1cccc(NC(=S)NC(=O)c2cc(-c3ccccc3)nc3ccccc23)c1	n	n	x	n	x	x
CCSc1nnc(NC(=O)C(Cc2ccccc2)n2cccc2)s1 (stereo unspecified)	n	n	n	n	n	248.5[fluorescence artefact?]
CCc1nnc2n1N=C(c1ccc(-c3cc(Cl)ccc3Cl)o1)CS2	n	n	59.0	n	n	n
CCOC(=O)C1=C(C)OC(N)=C(C#N)C1c1cc2cc(C)ccc2nc1N1CCCCC1 (stereo unspecified)	n	n	n	n	n	318[fluorescence artefact?]
Cc1cc(C)nc(SCc2nc(N)nc(-c3ccccc3O)n2)n1	n	n	n	n	n	n
COc1ccc(NC(=O)c2ccccc2NC(=O)COc2ccccc2)cc1	n	n	56.3[fluorescence artefact?]	n	n	211.4[fluorescence artefact?]
CC(=O)C1=C(O)C(=O)N(c2nnn(C)n2)C1c1cccs1 (stereo unspecified)	n	n	n	n	78.9[fluorescence artefact?]	n
COc1ccc(OC)c2[nH]c(=O)c(CCNC(=O)c3ccc(Br)o3)cc12	n	n	n	n	n	n
Cc1ccc2c(c1)c1c3n2CC(=C2C(=O)OC(C)(C)OC2=O)NC3CCC1 (stereo unspecified)	n	n	n	n	54[fluorescence artefact?]	n
CC(c1cccnc1)N(CCN(C)C)C(=O)Nc1ccc(Cl)cc1 (stereo unspecified)	n	n	n	n	n	n
Cn1c(SCC(=O)Nc2sc3c(c2C#N)CCC3)nnc1C1COc2ccccc2O1 (stereo unspecified)	n	n	66[fluorescence artefact?]	n	n	n
CCCn1cc(SCC(=O)NCc2ccc3c(c2)OCO3)c2ccccc21	n	n	n	n	n	n
O=C(C1CCCN1S(=O)(=O)c1ccc(Cl)c(Cl)c1)N1CCCCC1 (stereo unspecified)	n	n	n	n	n	n
O=C(OCn1ncc(Cl)c(Cl)c1=O)c1ccc(F)cc1	n	93.2	x	n	x	x
CCC(C)Sc1nc2c(c(=O)[nH]c(=O)n2C)n1C (stereo unspecified)	90.7	n	n	n	n	n
CCOC(=O)N1CCN(S(=O)(=O)c2ccc(C(=O)Nc3nc4ccc(F)cc4s3)cc2)CC1	n	n	n	n	n	377
Cc1occc1C(=O)NCc1ccc2c(c1)OCO2	n	n	n	n	n	n
CCOc1ccccc1NC=C1C(=O)OC(C)(C)OC1=O	n	n	n	n	n	n
COc1ccc2c(C)nc(Nc3nc(C)c(C)c(=O)[nH]3)nc2c1	x	x	n	x	n	n
O=Cc1cc2ccccc2nc1SCc1ccc(Cl)c(Cl)c1	n	34	x	n	x	x
CCS(=O)(=O)N1CCC(C(=O)N2CCc3ccccc3C2)CC1	n	n	n	n	n	245[fluorescence artefact?]
SMILES	IL1B cytotox	NFkB transloc inh	ERa coact inh	NFkB transloc pot	ERb coact inh	ERa coact pot
COc1ccc(-c2c3c(nc4sc(C(=O)Nc5ccccc5)c(N)c24)CCC3)cc1	n	n	68[fluorescence artefact?]	n	n	n
O=S(=O)(c1ccc(N2CCN(S(=O)(=O)c3ccc4c(c3)OCCO4)CC2)nc1)N1CCCC1	n	n	n	n	n	275[fluorescence artefact?]
CCc1ccc(CNC(=O)c2cc3c(C)nc4ccccc4c3o2)cc1	n	n	n	n	60.5[fluorescence artefact?]	n
Cc1nn(C(=O)c2cccs2)c(C)c1CN1C(=O)c2ccccc2C1=O	n	n	n	n	n	n
Cc1ccc(S(=O)(=O)Cn2nnnc2C(c2ccccc2)N2CCN(c3ccccc3)CC2)cc1 (stereo unspecified)	n	56.8	n	n	n	n
COCCN1CCn2c(nc3cc(NC(=O)c4cccs4)ccc32)C1	n	n	74[fluorescence artefact?]	n	n	n
COc1ccccc1CC(=O)Nc1ccc(O)cc1C(=O)O	n	n	n	n	n	n
Cc1ccc(OCc2nn3c(-c4n[nH]c5c4CCC5)nnc3s2)cc1	x	x	73[fluorescence artefact?]	x	54	n
COc1ccc(C)cc1NC(=O)COC(=O)C1CC1	n	n	x	n	x	x
CCOc1ccc(OCC)c(NC(=O)c2[nH]c(C)c(C(C)=O)c2C)c1	n	n	54.1[fluorescence artefact?]	n	n	249.2[fluorescence artefact?]
O=C(c1sc2ccccc2c1Cl)N(Cc1cccs1)C1CCS(=O)(=O)C1 (stereo unspecified)	n	n	58[fluorescence artefact?]	n	n	n
CCCCCCNc1c([N+](=O)[O-])cc(C)cc1[N+](=O)[O-]	n	n	x	n	x	x
CNCc1ccccc1OCC(=O)Nc1ccccc1OC	n	n	n	n	n	n
C=CCc1ccc(OCCOCCNCCCC)c(OC)c1	n	n	n	n	n	n
CCOC(=O)/C(N)=C/c1ncc(C(F)(F)F)cc1Cl	n	n	x	n	x	x
CCOC(=O)CC(=O)CSc1nc(C)cc(C)c1C#N	n	n	n	n	n	n
CCC(=O)N1CCc2cc(S(=O)(=O)N3CCN(C(=O)c4ccco4)CC3)ccc21	n	n	n	n	n	n
CCOC(=O)c1cnc(SCC(=O)Nc2cc(OC)cc(OC)c2)nc1N	n	n	n	50	n	n
COC(=O)C1CCN(C(=O)Cc2ccc(OC)c(OC)c2)CC1	n	n	n	n	n	n
CCOc1cc(-n2cnnn2)c(OCC)cc1NC(=O)c1cc2ccc(N(CC)CC)cc2oc1=O	n	n	84[fluorescence artefact?]	n	53[fluorescence artefact?]	n
O=C(Nc1ccccc1)Nc1ccc2snnc2c1	n	n	n	n	n	n
CCN1CCN(Cc2c(C)[nH]c3ccc(OC)cc3c2=O)CC1	n	n	n	n	n	n
CCNc1c2c(nc3ccccc13)CC(C)(C)CC2=O	79	97	n	n	n	n
COc1ccc(S(=O)(=O)N2CCC(C(=O)N3CCc4ccccc4C3)CC2)cc1Cl	n	n	n	n	n	n
COc1ccc(-c2nnc3sc(COc4ccccc4)nn23)cc1	x	x	n	x	n	n
Cc1ccc(NC(=O)c2sc3nc4c(c(-c5ccco5)c3c2N)CCC4)cc1	n	n	59	n	n	n
CCOC(=O)c1c(NC(=O)CSc2nnc(CNC(=O)c3ccco3)n2C)sc2c1CCC2	n	n	65	n	n	n
